Among the data in paper PMC7862700, “An all-to-all approach to the identification of sequence-specific readers for epigenetic DNA modifications on cytosine” are binding signal values, retold here.

Experiment in all cases: DAPPL (digital affinity profiling via proximity ligation, sequencing); 10 mM Tris-HCl pH 7.5, 50 mM NaCl, 1 mM DTT, 4% glycerol, room temperature, 30 min; GST-TFs on glutathione beads, 16-mer random dsDNA library, 0.1% formaldehyde crosslink after washing; high values mean tight binding
The target in assay [1] is T1, FEV (Homo sapiens, UniProt Q99581 1-238).
T1 sequence: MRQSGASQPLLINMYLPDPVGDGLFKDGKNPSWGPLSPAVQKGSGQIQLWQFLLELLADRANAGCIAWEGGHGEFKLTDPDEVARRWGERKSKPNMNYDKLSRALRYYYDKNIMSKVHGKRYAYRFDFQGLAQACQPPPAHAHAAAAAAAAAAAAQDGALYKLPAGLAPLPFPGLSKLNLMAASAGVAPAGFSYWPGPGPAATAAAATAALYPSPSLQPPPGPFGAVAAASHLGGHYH
As to conditions: protein: recombinant; tags: N-terminal GST; dsDNA, one strand shown. In short, it runs like this:
(§1)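 Human transcription factors were made in yeast as GST fusions, captured on glutathione beads and barcoded with DNA. With a tag-only sample included, the pool was incubated with 200 nmole of a random double-stranded 16-mer DNA library in Tris/NaCl/DTT/glycerol buffer at room temperature for 30 min, then crosslinked with 0.1% formaldehyde after washing, ligated by proximity, amplified and sequenced. For binding signal, each hexamer's read frequency for a factor is divided by its frequency for the tag-only sample.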

Assay [2] addresses ETV5 (Homo sapiens, UniProt P41161 1-510). As to conditions: protein: recombinant; tags: N-terminal GST; dsDNA, one strand shown. Summed up: as §1
In assay [3] the target is HSF1 (Homo sapiens, UniProt Q00613 1-529). Conditions: protein: recombinant; tags: N-terminal GST; chain copies: 3; dsDNA, one strand shown. In short, it runs like this:
as §1

Assay [4] concerns the target T2, SPIC (Homo sapiens, UniProt Q8N5J4 1-248).
T2 sequence: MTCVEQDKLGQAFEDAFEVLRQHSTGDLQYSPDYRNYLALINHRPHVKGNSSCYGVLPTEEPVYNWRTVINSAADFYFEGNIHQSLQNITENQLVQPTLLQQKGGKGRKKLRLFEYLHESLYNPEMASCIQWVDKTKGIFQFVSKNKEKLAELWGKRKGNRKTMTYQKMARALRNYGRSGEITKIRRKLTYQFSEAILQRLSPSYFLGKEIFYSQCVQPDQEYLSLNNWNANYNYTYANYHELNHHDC
As to conditions: protein: recombinant; tags: N-terminal GST; dsDNA, one strand shown. Summed up:
as §1

For assay [5], the target named is ELF4 (Homo sapiens, UniProt Q99607 1-663). Conditions: protein: recombinant; tags: N-terminal GST; dsDNA, one strand shown. Summed up: as §1
Assay [6] has as its target T3, ELK4 (Homo sapiens, UniProt P28324-2 1-405).
T3 sequence: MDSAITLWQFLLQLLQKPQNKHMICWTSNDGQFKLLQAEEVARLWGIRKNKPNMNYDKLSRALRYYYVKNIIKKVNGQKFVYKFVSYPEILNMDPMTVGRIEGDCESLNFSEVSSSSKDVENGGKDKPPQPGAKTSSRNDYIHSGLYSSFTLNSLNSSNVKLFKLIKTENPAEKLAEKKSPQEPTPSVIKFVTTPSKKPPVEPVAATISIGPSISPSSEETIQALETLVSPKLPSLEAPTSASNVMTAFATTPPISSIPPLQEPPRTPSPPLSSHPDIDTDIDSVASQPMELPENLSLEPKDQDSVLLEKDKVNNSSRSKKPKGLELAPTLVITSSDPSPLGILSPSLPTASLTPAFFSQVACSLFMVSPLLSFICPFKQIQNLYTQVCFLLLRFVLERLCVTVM
Conditions: protein: recombinant; tags: N-terminal GST; dsDNA, one strand shown. In short, it runs like this: as §1

In assay [7] the target is T4, ETV2 (Homo sapiens, UniProt O00321 1-342).
T4 sequence: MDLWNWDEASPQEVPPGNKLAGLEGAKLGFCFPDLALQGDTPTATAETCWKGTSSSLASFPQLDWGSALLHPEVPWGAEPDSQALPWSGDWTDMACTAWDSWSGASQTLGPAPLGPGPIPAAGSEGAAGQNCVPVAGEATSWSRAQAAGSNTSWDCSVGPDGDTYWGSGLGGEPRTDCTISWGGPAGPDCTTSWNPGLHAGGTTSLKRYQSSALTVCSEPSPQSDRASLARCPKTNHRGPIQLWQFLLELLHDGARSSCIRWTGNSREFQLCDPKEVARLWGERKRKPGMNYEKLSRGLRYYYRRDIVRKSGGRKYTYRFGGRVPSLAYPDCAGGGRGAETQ
Conditions: protein: recombinant; tags: N-terminal GST; dsDNA, one strand shown. Summed up: as §1

For assay [8], the target named is T5, ELF3 (Homo sapiens, UniProt P78545 1-371).
T5 sequence: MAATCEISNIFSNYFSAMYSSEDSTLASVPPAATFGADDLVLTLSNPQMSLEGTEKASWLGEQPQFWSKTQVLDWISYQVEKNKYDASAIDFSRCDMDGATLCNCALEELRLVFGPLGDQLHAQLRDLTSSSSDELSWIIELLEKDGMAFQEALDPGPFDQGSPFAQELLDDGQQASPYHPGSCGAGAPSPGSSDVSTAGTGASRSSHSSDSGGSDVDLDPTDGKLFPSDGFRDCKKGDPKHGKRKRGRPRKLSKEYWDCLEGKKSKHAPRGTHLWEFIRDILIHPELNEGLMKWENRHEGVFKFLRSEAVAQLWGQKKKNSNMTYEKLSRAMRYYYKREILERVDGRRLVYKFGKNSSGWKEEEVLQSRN
Conditions: protein: recombinant; tags: N-terminal GST; dsDNA, one strand shown. In short, it runs like this:
as §1

Assay [9] concerns the target CRX (Homo sapiens, UniProt O43186 1-299). As to conditions: protein: recombinant; tags: N-terminal GST; dsDNA, one strand shown. In short, it runs like this: as §1
In assay [10] the target is ETV1 (Homo sapiens, UniProt P50549 1-477). Conditions: protein: recombinant; tags: N-terminal GST; dsDNA, one strand shown. Summed up:
as §1

The target of assay [11] is T6, ERF (Homo sapiens, UniProt P50548 1-548).
T6 sequence: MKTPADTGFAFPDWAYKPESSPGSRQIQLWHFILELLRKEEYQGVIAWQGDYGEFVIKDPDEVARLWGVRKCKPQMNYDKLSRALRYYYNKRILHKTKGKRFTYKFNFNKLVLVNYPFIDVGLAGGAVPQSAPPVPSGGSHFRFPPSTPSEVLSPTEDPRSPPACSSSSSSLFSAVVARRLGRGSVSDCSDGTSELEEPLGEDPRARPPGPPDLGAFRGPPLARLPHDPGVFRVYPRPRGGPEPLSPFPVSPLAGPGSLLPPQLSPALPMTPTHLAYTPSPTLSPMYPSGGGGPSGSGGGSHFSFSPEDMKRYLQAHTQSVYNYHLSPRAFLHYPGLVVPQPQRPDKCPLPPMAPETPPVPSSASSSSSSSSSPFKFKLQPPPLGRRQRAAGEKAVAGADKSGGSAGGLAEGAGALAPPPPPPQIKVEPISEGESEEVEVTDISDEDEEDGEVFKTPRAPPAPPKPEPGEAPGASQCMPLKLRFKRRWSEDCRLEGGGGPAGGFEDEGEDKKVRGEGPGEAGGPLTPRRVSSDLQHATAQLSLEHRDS
As to conditions: protein: recombinant; tags: N-terminal GST; dsDNA, one strand shown. Summed up:
as §1

Assay [12] deals with T7, ETV3L (Homo sapiens, UniProt Q6ZN32 1-361).
T7 sequence: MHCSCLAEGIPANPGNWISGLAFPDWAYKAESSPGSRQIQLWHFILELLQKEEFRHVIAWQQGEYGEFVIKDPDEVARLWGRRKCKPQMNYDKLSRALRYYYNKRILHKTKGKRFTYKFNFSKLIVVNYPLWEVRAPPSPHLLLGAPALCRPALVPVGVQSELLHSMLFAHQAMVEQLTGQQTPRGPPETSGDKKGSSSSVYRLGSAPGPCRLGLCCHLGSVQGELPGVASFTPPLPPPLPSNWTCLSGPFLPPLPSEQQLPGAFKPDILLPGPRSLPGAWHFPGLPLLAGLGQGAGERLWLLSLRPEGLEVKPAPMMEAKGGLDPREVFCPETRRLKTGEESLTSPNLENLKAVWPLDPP
As to conditions: protein: recombinant; tags: N-terminal GST; dsDNA, one strand shown. Summed up:
as §1

The target of assay [13] is T8, ETS2 (Homo sapiens, UniProt P15036 1-469).
T8 sequence: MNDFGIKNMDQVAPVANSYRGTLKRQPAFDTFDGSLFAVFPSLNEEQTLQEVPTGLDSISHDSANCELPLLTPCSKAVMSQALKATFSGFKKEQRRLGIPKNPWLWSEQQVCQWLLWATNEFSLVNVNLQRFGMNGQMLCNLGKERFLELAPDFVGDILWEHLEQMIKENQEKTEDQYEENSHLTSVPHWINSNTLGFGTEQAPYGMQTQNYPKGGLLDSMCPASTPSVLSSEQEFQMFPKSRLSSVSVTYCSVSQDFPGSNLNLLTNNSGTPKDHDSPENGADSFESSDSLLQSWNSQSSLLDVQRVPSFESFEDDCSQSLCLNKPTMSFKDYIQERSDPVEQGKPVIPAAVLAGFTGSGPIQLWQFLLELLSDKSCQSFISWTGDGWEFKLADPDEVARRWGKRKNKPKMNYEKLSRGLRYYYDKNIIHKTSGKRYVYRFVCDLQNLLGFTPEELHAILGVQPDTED
As to conditions: protein: recombinant; tags: N-terminal GST; dsDNA, one strand shown. In short, it runs like this: as §1

Assay [14] addresses T9, SPDEF (Homo sapiens, UniProt O95238 1-335).
T9 sequence: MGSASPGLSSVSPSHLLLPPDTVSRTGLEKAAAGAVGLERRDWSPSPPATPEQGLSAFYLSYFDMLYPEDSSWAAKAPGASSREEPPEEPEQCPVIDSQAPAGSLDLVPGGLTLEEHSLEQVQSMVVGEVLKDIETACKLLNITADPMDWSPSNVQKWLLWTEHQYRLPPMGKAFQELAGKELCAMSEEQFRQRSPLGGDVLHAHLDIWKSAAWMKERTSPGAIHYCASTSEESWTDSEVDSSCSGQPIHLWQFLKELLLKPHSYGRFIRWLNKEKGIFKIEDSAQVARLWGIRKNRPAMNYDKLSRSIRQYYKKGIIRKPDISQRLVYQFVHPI
Conditions: protein: recombinant; tags: N-terminal GST; dsDNA, one strand shown. In short, it runs like this:
as §1

The target of assay [15] is T10, ETV7 (Homo sapiens, UniProt Q9Y603 1-341).
T10 sequence: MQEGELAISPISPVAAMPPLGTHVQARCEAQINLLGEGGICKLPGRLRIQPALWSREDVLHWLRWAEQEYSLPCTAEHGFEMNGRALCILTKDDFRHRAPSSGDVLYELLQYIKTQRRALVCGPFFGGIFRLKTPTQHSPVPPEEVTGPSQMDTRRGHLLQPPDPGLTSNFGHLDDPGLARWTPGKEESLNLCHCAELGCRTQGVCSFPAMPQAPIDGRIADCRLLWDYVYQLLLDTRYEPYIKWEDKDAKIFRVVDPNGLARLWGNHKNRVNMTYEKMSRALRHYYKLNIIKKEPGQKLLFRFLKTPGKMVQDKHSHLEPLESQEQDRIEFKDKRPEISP
Conditions: protein: recombinant; tags: N-terminal GST; dsDNA, one strand shown. Summed up: as §1

In assay [16] the target is T11, ELF5 (Homo sapiens, UniProt Q9UKW6-2 1-255).
T11 sequence: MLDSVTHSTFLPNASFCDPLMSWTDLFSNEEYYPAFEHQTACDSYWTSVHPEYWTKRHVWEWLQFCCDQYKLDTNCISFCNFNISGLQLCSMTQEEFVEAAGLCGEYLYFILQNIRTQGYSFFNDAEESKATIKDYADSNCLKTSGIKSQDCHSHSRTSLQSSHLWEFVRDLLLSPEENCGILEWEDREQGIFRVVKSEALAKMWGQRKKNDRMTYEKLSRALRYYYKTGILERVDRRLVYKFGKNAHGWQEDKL
As to conditions: protein: recombinant; tags: N-terminal GST; dsDNA, one strand shown. In short, it runs like this:
as §1

The target in assay [17] is T12, ETV3 (Homo sapiens, UniProt P41162-2 1-143).
T12 sequence: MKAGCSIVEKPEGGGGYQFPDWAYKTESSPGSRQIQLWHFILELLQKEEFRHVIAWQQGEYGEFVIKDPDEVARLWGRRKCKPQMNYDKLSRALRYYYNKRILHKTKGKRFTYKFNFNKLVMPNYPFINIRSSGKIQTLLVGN
Conditions: protein: recombinant; tags: N-terminal GST; dsDNA, one strand shown. Summed up: as §1

Assay [18] concerns the target ETV6 (Homo sapiens, UniProt P41212 1-452). As to conditions: protein: recombinant; tags: N-terminal GST; dsDNA, one strand shown. In short, it runs like this: as §1

ELF4, sequence (Q99607 whole entry): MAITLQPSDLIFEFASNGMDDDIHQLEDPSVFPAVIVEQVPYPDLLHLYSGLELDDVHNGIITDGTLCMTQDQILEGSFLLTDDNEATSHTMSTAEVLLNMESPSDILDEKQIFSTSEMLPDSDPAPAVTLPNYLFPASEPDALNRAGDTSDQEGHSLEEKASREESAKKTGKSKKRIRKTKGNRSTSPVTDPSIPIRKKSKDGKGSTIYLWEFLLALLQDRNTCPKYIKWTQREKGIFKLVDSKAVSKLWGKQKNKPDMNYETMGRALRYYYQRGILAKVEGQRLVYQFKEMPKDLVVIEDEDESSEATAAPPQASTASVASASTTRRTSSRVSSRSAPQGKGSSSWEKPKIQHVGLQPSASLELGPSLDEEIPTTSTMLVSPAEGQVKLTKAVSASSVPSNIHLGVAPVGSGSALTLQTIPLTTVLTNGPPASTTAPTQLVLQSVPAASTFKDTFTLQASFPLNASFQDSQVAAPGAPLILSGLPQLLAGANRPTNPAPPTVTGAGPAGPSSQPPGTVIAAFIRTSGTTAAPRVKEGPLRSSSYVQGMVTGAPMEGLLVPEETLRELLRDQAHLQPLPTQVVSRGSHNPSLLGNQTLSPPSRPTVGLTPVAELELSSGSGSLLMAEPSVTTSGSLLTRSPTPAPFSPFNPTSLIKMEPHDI
HSF1, sequence (Q00613 whole entry): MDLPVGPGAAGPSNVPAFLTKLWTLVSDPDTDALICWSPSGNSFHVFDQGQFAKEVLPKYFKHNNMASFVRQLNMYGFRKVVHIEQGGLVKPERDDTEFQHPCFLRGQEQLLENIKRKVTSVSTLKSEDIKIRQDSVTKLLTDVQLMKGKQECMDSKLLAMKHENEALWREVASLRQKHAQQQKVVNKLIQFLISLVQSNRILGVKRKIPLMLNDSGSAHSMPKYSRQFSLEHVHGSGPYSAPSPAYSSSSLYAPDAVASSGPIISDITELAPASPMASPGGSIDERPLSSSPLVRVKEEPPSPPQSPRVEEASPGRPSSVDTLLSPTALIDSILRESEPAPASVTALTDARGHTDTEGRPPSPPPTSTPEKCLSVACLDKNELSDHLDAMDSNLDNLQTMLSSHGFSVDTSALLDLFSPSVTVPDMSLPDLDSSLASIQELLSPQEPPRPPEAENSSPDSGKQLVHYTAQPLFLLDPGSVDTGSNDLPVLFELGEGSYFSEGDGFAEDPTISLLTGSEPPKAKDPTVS
CRX, sequence (O43186 whole entry): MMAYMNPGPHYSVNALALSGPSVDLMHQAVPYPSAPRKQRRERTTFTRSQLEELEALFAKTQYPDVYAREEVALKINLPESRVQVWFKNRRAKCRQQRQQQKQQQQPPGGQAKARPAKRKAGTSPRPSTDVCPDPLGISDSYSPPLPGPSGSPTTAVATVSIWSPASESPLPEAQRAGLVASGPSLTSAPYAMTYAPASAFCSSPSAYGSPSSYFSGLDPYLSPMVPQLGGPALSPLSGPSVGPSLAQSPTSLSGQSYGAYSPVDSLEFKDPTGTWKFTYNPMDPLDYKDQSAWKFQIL
ETV1, sequence (P50549 whole entry): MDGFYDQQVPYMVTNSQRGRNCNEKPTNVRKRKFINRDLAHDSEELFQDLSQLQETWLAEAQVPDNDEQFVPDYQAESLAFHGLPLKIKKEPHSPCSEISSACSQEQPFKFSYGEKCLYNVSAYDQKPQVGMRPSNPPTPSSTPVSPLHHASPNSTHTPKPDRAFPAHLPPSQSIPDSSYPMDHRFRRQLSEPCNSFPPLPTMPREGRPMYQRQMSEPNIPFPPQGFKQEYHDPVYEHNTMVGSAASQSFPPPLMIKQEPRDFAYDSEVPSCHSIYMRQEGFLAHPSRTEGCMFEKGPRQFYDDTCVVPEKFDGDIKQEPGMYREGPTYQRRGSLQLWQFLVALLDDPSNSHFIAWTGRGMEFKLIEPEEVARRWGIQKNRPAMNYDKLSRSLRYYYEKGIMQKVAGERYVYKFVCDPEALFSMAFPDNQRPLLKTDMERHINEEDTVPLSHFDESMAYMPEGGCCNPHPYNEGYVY
ETV5, sequence (P41161 whole entry): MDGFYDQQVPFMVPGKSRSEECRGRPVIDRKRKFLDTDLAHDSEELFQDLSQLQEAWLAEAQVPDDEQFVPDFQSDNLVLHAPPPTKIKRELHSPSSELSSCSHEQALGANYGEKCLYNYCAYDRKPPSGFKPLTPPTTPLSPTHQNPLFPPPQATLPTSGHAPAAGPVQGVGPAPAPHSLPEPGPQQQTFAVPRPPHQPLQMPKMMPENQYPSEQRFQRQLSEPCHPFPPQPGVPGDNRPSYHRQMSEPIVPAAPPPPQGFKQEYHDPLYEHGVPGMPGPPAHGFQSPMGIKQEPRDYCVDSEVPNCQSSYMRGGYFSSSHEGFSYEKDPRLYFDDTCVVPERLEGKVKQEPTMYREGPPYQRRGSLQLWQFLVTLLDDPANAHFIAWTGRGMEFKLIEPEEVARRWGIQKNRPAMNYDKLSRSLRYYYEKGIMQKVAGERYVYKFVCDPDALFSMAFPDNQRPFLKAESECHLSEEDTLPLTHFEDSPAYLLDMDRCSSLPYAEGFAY
ETV6, sequence (P41212 whole entry): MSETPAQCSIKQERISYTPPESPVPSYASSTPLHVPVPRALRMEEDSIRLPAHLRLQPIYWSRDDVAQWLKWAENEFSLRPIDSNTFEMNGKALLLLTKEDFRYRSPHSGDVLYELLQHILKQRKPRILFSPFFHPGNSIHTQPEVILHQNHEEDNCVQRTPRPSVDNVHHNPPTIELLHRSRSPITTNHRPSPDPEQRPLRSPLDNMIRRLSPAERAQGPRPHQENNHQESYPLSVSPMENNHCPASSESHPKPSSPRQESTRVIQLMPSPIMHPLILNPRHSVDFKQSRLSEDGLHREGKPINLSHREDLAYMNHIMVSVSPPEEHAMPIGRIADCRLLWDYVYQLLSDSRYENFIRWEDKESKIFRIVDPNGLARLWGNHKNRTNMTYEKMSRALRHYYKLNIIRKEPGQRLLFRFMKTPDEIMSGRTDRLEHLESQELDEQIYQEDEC

Regarding ATTCGA, the binding signal in assay [1] was 1.27 fold enrichment (6-mer frequency, TF over GST control); in assay [2], 1.28 fold enrichment (6-mer frequency, TF over GST control); in [3], 2.51 fold enrichment (6-mer frequency, TF over GST control); in assay [4], 1.41 fold enrichment (6-mer frequency, TF over GST control); in assay [5], 1.38 fold enrichment (6-mer frequency, TF over GST control); in [6], 1.2 fold enrichment (6-mer frequency, TF over GST control). Besides, the binding signal in assay [7] is 1.37 fold enrichment (6-mer frequency, TF over GST control); in assay [8], 1.55 fold enrichment (6-mer frequency, TF over GST control); in [9] it was 1.63 fold enrichment (6-mer frequency, TF over GST control); in assay [10], 1.3 fold enrichment (6-mer frequency, TF over GST control); in assay [11], 1.29 fold enrichment (6-mer frequency, TF over GST control); in assay [12], 1.47 fold enrichment (6-mer frequency, TF over GST control). In addition, the binding signal was 1.31 fold enrichment (6-mer frequency, TF over GST control) in assay [13]; 1.28 fold enrichment (6-mer frequency, TF over GST control) in [14]; 1.28 fold enrichment (6-mer frequency, TF over GST control) in [15]; 1.24 fold enrichment (6-mer frequency, TF over GST control) in assay [16]; 1.22 fold enrichment (6-mer frequency, TF over GST control) in assay [17]; 1.23 fold enrichment (6-mer frequency, TF over GST control) in assay [18].
